# Source: PubChem BioAssay (NCI)
# Compounds without any hit were thinned out: in the full panel of roughly 83,000, 20% have a hit.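 Treatment: one concentration, 48 hours, 96-well format. Scoring: percent growth, with anything below 10 considered active.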 A number with no mark means an inactive call. Calls of active or inactive are those of the source.
# What was measured:
# Assay in all cases: NCI-60 one-dose screen, 48 h (100 = growth as untreated, 0 = no growth, -100 = all killed)
# NCI-H23 lung = settings: 10 µM unless noted
# NCI-H226 lung = settings: 10 µM unless noted
# NCI-H322M lung = settings: 10 µM unless noted
# HOP-62 NSCLC = settings: 10 µM unless noted
# NCI-H460 lung = settings: 10 µM unless noted
# HOP-92 NSCLC = settings: 10 µM unless noted
# NCI-H522 lung = settings: 10 µM unless noted
# A549/ATCC NSCLC = settings: 10 µM unless noted
# 786-0 renal = settings: 10 µM unless noted
# COLO 205 colon = settings: 10 µM unless noted
# DU-145 prostate = settings: 10 µM unless noted
# K-562 leukemia = settings: 10 µM unless noted
# MALME-3M melanoma = settings: 10 µM unless noted
# MDA-MB-231 breast = settings: 10 µM unless noted
# RXF 393 renal = settings: 10 µM unless noted
# SF-268 CNS = settings: 10 µM unless noted
# SF-295 CNS = settings: 10 µM unless noted
# SF-539 CNS = settings: 10 µM unless noted
# M14 melanoma = settings: 10 µM unless noted
# UACC-257 melanoma = settings: 10 µM
SMILES,growth (NCI-H23 lung),growth (NCI-H226 lung),growth (NCI-H322M lung),growth (HOP-62 NSCLC),growth (NCI-H460 lung),growth (HOP-92 NSCLC),growth (NCI-H522 lung),growth (A549/ATCC NSCLC),growth (786-0 renal),growth (COLO 205 colon),growth (DU-145 prostate),growth (K-562 leukemia),growth (MALME-3M melanoma),growth (MDA-MB-231 breast),growth (RXF 393 renal),growth (SF-268 CNS),growth (SF-295 CNS),growth (SF-539 CNS),growth (M14 melanoma),growth (UACC-257 melanoma)
O=C1C[C@@H](c2ccccc2)Oc2c(Cc3ccccc3O)c(O)c(Cc3cc(Cc4cc(Cc5ccccc5O)ccc4O)ccc3O)c(O)c21,94.7%,86%,110%,97.4%,104%,78%,107%,101%,100%,111%,102%,99.8%,95%,82.4%,94.7%,85.2%,102%,101%,88.6%,
CC1(C)CC[C@]2(C(=O)N3CCCN(CC#N)CC3)CC[C@]3(C)C(=CC[C@@H]4[C@@]5(C)CC[C@H](O)C(C)(C)[C@@H]5CC[C@]43C)[C@H]2C1,55.6%,71.1%,94.9%,70.8%,16.8%,19.3%,67.5%,39.1%,68.6%,-15.5% (active),78.5%,3.77% (active),77.8%,55.6%,,69.2%,91.7%,68.5%,65.7%,50.6%
CC[C@H](C)[C@H]1NC(=O)[C@@H]([C@H](O)C(C)C)NC(=O)[C@@H](C)N(C)C(=O)[C@H](C)N(C)C(=O)[C@H](CC(C)C)NC(=O)[C@H](CC(C)C)N(C)C(=O)[C@H](C)N(C)C1=O,-2.85% (active),-6.15% (active),5.75% (active),-13.3% (active),1.46% (active),-3.54% (active),1.44% (active),0.788% (active),0.205% (active),-8.56% (active),1.83% (active),7.23% (active),3.72% (active),8.22% (active),-17.8% (active),4.57% (active),-4.82% (active),-12.6% (active),-18.2% (active),
CS(=O)(=O)c1nccc(-c2c(-c3ccc(F)c(OCc4ccc(F)cc4)c3)nc3sccn23)n1,99.2%,83.7%,-78.2% (active),68.3%,10.3%,23%,53.9%,104%,95.1%,109%,-96.4% (active),,111%,79.9%,84.2%,96.1%,96.9%,90.1%,81.3%,-56.9% (active)
COc1cnc2c(c1)C(=O)c1c-2n(CCCn2ccnc2)c(=O)c2cc(OC)c(OC)cc12,-1.32% (active),29.7%,-8.33% (active),-47.5% (active),-47.9% (active),-12.2% (active),-80.5% (active),-14.9% (active),-14.9% (active),-85.2% (active),-2.47% (active),,-51.4% (active),-0.696% (active),-10.5% (active),29.2%,-20.5% (active),-35.2% (active),-86.5% (active),
COCCOc1ccc(-c2csc(NC(C)=O)n2)cc1NS(=O)(=O)c1cccc2c(N(C)C)cccc12,104%,84.9%,92.6%,102%,100%,58.6%,85.2%,98.3%,95.8%,94.5%,98.3%,,83.9%,80.2%,91.7%,96.2%,95.9%,90.9%,94%,
COc1ccc([C@H]2[C@H](O)C(=O)N2c2cc(OC)c(OC)c(OC)c2)cc1,12.6%,19.5%,47.9%,26.2%,3.39% (active),-4.93% (active),-20.8% (active),21.6%,19.5%,-74.6% (active),17.8%,,59.9%,25%,21.8%,47.5%,14.1%,-20.3% (active),10.3%,
CCNCCCn1c2c(c3cc(OC)c(OC)cc3c1=O)C(=O)c1cc(OC)cnc1-2,21.1%,17.7%,33.2%,-12.2% (active),0.566% (active),31.1%,13.4%,34.4%,-3.55% (active),13.4%,19.6%,,62.9%,16.3%,13.6%,39.5%,14.8%,-7.15% (active),13.9%,
